# Many of the other results were omitted from the sample, so the strongest signals are more common in it than they were.
# What was measured:
# Assay in all cases: glycan array binding signal (z-score within array); higher = stronger binding
# Details in all cases: glycan notation: IUPAC condensed, linker removed
# [1] = molecular target: Fuc(a1-2)Gal(b1-3)GlcNAc(b1-3)[Gal(b1-4)GlcNAc(b1-6)]Gal(b1-4)Glc
# In short: (§1)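 The binding signal is a Z-score computed within each array and averaged over linkers. Arrays of the same protein sequence at different concentrations or buffers were also averaged together. Data originate from 3228 arrays in the Consortium for Functional Glycomics database, kept only where the protein sequence was available.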
# [2] = molecular target: Fuc(a1-2)Gal(b1-4)GlcNAc(b1-3)Gal(b1-4)GlcNAc
# In short: as §1
# [3] = molecular target: Fuc(a1-2)Gal(b1-4)GlcNAc6S
# In short: as §1
# [4] = molecular target: Fuc(a1-2)Gal(b1-4)[Fuc(a1-3)]GlcNAc(b1-2)[Fuc(a1-2)Gal(b1-4)[Fuc(a1-3)]GlcNAc(b1-4)]Man(a1-3)[Fuc(a1-2)Gal(b1-4)[Fuc(a1-3)]GlcNAc(b1-2)Man(a1-6)]Man(b1-4)GlcNAc(b1-4)GlcNAc
# In short: as §1
# [5] = molecular target: Fuc(a1-2)[Gal(a1-3)]Gal(b1-4)GlcNAc
# In short: as §1
# [6] = molecular target: Fuc(a1-3)[Gal(b1-4)]GlcNAc(b1-2)Man(a1-3)[Fuc(a1-3)[Gal(b1-4)]GlcNAc(b1-2)Man(a1-6)]Man(b1-4)GlcNAc(b1-4)GlcNAc
# In short: as §1
# [7] = molecular target: Fuc(a1-3)[Gal(b1-4)]GlcNAc(b1-2)Man(a1-3)[Fuc(a1-3)[Gal(b1-4)]GlcNAc(b1-2)Man(a1-6)]Man(b1-4)GlcNAc(b1-4)[Fuc(a1-6)]GlcNAc
# In short: as §1
# [8] = molecular target: Fuc(a1-3)[Gal(b1-4)]GlcNAc(b1-6)GalNAc
# In short: as §1
# Gal(a1-3)Gal = molecular target: Gal(a1-3)Gal
# In short: as §1
# [9] = molecular target: Gal(a1-3)Gal(b1-4)GlcNAc(b1-2)Man(a1-3)[Gal(a1-3)Gal(b1-4)GlcNAc(b1-2)Man(a1-6)]Man(b1-4)GlcNAc(b1-4)GlcNAc
# In short: as §1
# [10] = molecular target: Gal(a1-3)[Gal(a1-4)]Gal(b1-4)GlcNAc
# In short: as §1
# Gal(a1-6)Glc = molecular target: Gal(a1-6)Glc
# In short: as §1
# [11] = molecular target: Gal(b1-3)GlcNAc(b1-2)[Gal(b1-3)GlcNAc(b1-6)]Man(a1-6)[Gal(b1-3)GlcNAc(b1-2)Man(a1-3)]Man(b1-4)GlcNAc(b1-4)GlcNAc
# In short: as §1
# [12] = molecular target: Gal(b1-3)GlcNAc(b1-3)Gal(b1-3)GlcNAc
# In short: as §1
# [13] = molecular target: Gal(b1-3)GlcNAc(b1-3)Gal(b1-4)GlcNAc(b1-3)Gal(b1-4)GlcNAc(b1-2)[Gal(b1-3)GlcNAc(b1-3)Gal(b1-4)GlcNAc(b1-3)Gal(b1-4)GlcNAc(b1-6)]Man(a1-6)[Gal(b1-3)GlcNAc(b1-3)Gal(b1-4)GlcNAc(b1-3)Gal(b1-4)GlcNAc(b1-2)Man(a1-3)]Man(b1-4)GlcNAc(b1-4)[Fuc(a1-6)]GlcNAc
# In short: as §1
# [14] = molecular target: Gal(b1-3)GlcNAc(b1-3)Gal(b1-4)GlcNAc(b1-6)[Gal(b1-3)GlcNAc(b1-3)]Gal(b1-4)Glc
# In short: as §1
# [15] = molecular target: Gal(b1-3)GlcNAc(b1-6)[Gal(b1-3)]GalNAc
# In short: as §1
# [16] = molecular target: Gal(b1-3)[Neu5Ac(b2-6)]GalNAc
# In short: as §1
# [17] = molecular target: Gal(b1-4)GlcNAc(b1-3)Gal(b1-4)GlcNAc(b1-3)Gal(b1-4)GlcNAc(b1-2)Man(a1-3)[Gal(b1-4)GlcNAc(b1-3)Gal(b1-4)GlcNAc(b1-3)Gal(b1-4)GlcNAc(b1-2)Man(a1-6)]Man(b1-4)GlcNAc(b1-4)GlcNAc
# In short: as §1
# [18] = molecular target: Gal(b1-4)GlcNAc(b1-3)Gal(b1-4)GlcNAc(b1-3)Gal(b1-4)GlcNAc(b1-3)Gal(b1-4)GlcNAc(b1-3)Gal(b1-4)GlcNAc(b1-2)[Gal(b1-4)GlcNAc(b1-3)Gal(b1-4)GlcNAc(b1-3)Gal(b1-4)GlcNAc(b1-3)Gal(b1-4)GlcNAc(b1-3)Gal(b1-4)GlcNAc(b1-6)]Man(a1-6)[Gal(b1-4)GlcNAc(b1-3)Gal(b1-4)GlcNAc(b1-3)Gal(b1-4)GlcNAc(b1-3)Gal(b1-4)GlcNAc(b1-3)Gal(b1-4)GlcNAc(b1-2)Man(a1-3)]Man(b1-4)GlcNAc(b1-4)[Fuc(a1-6)]GlcNAc
# In short: as §1
# Gal(b1-4)GlcNAc6P = molecular target: Gal(b1-4)GlcNAc6P
# In short: as §1
# Gal3S(b1-3)GalNAc = molecular target: Gal3S(b1-3)GalNAc
# In short: as §1
# Gal3S(b1-4)Glc = molecular target: Gal3S(b1-4)Glc
# In short: as §1
# [19] = molecular target: Gal3S(b1-4)[Fuc(a1-3)]Glc6S
# In short: as §1
# Gal3S4S(b1-4)GlcNAc = molecular target: Gal3S4S(b1-4)GlcNAc
# In short: as §1
# Gal3S6S(b1-4)GlcNAc = molecular target: Gal3S6S(b1-4)GlcNAc
# In short: as §1
binder,measurement,setting,value
"Ovorubin (Pomacea canaliculata), J7I2T6 (protein) MFVATSLLLAIATLVVRASPHNYLIMDIEPPKSVSERDILNLLSPLQVKHSFRVTGSTRLLIVIRLDAQSYEKLDEITVPGKVEVIPAVNMADTMERCGVSWPRVELTDDNVTLFESESTLTDVTKEQLKAMLIGYGEHMSGLLQAHRFEYYQAAGATPHRHFVFVNSVPDEIEVFGREGVDIWGGPGEFVVKPQYVTRI",glycan array binding signal (z-score),[1],0.184
same,glycan array binding signal (z-score),[2],0.006
same,glycan array binding signal (z-score),[3],0.049
same,glycan array binding signal (z-score),[4],0.485
same,glycan array binding signal (z-score),[5],-0.498
same,glycan array binding signal (z-score),[6],0.055
same,glycan array binding signal (z-score),[7],-0.362
same,glycan array binding signal (z-score),[8],0.355
same,glycan array binding signal (z-score),Gal(a1-3)Gal,-0.576
same,glycan array binding signal (z-score),[9],0.572
same,glycan array binding signal (z-score),[10],7.96
same,glycan array binding signal (z-score),Gal(a1-6)Glc,-1.13
same,glycan array binding signal (z-score),[11],4.93
same,glycan array binding signal (z-score),[12],-0.763
same,glycan array binding signal (z-score),[13],2.9
same,glycan array binding signal (z-score),[14],-0.801
same,glycan array binding signal (z-score),[15],0.3
same,glycan array binding signal (z-score),[16],-0.862
same,glycan array binding signal (z-score),[17],0.387
same,glycan array binding signal (z-score),[18],2.67
same,glycan array binding signal (z-score),Gal(b1-4)GlcNAc6P,-0.461
same,glycan array binding signal (z-score),Gal3S(b1-3)GalNAc,0.802
same,glycan array binding signal (z-score),Gal3S(b1-4)Glc,-0.766
same,glycan array binding signal (z-score),[19],3.72
same,glycan array binding signal (z-score),Gal3S4S(b1-4)GlcNAc,9.33
same,glycan array binding signal (z-score),Gal3S6S(b1-4)GlcNAc,4.31
